Most compounds without a hit are left out; they make up all but 3.4% or so of the library.
MITF TRPM1 inh: inhibitors of MITF-dependent TRPM1 promoter reporter, primary screen, cell-based, SK-MEL-5, single point, luciferase. SK-MEL-5 TRPM1 promoter luciferase, 24 h. inhibition, % at 12.5 µM. 330,000 tested, 0.83% active. AID 488899, 2010;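 active = mean inhibition across replicates of 60% or more, whatever share of single replicates reaches that level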
Shn3 inh set2: reduction of Shn3 3'UTR firefly luciferase signal, primary screen, Schnurri-3 inhibitor project, cell-based, Clone20 osteoblasts, set 2; Clone20 osteoblast Shn3 3'UTR firefly luciferase, 24 h; 360,000 tested, 0.52% active; inhibition, % at 12.5 µM;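 active = mean inhibition of at least 75% with every replicate also reaching 75%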
HIF-2a block: HIF-2a reporter inhibitors, primary screen, luminescence, 786-0 RCC cells. 360,000 tested, 0.72% active. AID 624352, 2012. inhibition, % at 18.8 µM. 786-0 RCC cells HIF-2a reporter, luciferase luminescence, overnight;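 active = inhibition of the luminescence signal of 40% or more relative to plate controls, in a single-dose primary screen at 18.75 µM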
LMP1 NFkB inh: EBV LMP1-driven NF-kappaB luciferase reporter inhibitors, primary screen, cell-based, luminescence, single point | LMP1-induced NF-kappaB luciferase reporter cells | inhibition, % at 12.5 µM | 350,000 tested, 0.69% active; in the data active = inhibition above about 41%
TROY NFkB inh: inhibitors of TROY-driven NF-kB signaling, primary screen, Q293 LMP1-TROYcd cells, NF-kB luciferase, uHTS; inhibition, % at 10 µM; 360,000 tested, 0.98% active; Q293 LMP1-TROYcd NF-kB luciferase reporter, 4 h;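 active = compounds whose plate-normalised and pattern-corrected inhibition of the luciferase reporter signal at the single screening dose is 50% or more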
TWEAK-Fn14 inh: inhibitors of TWEAK-Fn14 signaling, primary screen, luciferase reporter cells, uHTS; TWEAK-stimulated Fn14 reporter cells, luciferase luminescence, 8 h; inhibition, % at 10 µM; 360,000 tested, 2% active; AID 1159606, 2016; in the data active = inhibition above about 50%
Of the large screens only hits and unclear results are named; the others gave an inactive call; ! = a repeat was not active.

Cc1ccccc1S(=O)(=O)N1CCN(c2ccc3c(c2)C2CC3CCN2C(=O)OCc2ccccc2)CC1 (stereo unspecified)	none (no result: MITF TRPM1 inh, LMP1 NFkB inh)
O=C(CSc1nnc(Cn2nnc3ccccc32)o1)N(Cc1ccc(F)cc1)c1ccccc1	TWEAK-Fn14 inh 56.2
CC1(C(=O)NS(=O)(=O)c2ccc(Cl)cc2)CCN1C(=O)c1ccccc1 (stereo unspecified)	none (no result: MITF TRPM1 inh, LMP1 NFkB inh)
Cc1ccc(S(=O)(=O)CCC#N)cc1	none
Cc1ccc2nc(-c3ccc(C#N)cc3)c(Cc3ccccc3)n2c1	none (no result: MITF TRPM1 inh, Shn3 inh set2, LMP1 NFkB inh)
O=C(CSc1nc2ccc([N+](=O)[O-])cc2[nH]1)NC1CCCCC1	none
O=C(NCCn1cc(SCC(=O)N2CCOCC2)c2ccccc21)c1c(F)cccc1F	none (no result: MITF TRPM1 inh)
CC(=O)Nc1ccc(/C=C/C(=O)c2ccc3c(c2)OCCO3)cc1	none
Nc1ccn([C@@H]2O[C@H](CNCc3ccc(OCC(=O)Nc4nccs4)cc3)[C@@H](O)[C@H]2O)c(=O)n1	none (no result: MITF TRPM1 inh)
Cn1cccc1C1CCCN1CC(=O)Nc1ccc(C(N)=O)cc1 (stereo unspecified)	none
Cc1nn(C)c(C)c1S(=O)(=O)N1CCC(C(=O)Nc2ccc3c(c2)OCCO3)CC1	TROY NFkB inh 66.0, TWEAK-Fn14 inh 78.9
O=c1c2ccccc2oc2ccc(C#CC3(O)CCCCC3)cc12	TROY NFkB inh 88.7, TWEAK-Fn14 inh 98.3
COc1ccccc1C(=O)NCC(=O)OCc1nnc(-c2ccccc2)o1	none (no result: MITF TRPM1 inh)
O/C(=C\c1ccc2ccccc2n1)c1ccc(O)cc1O	none
COc1cccc(/C=C2\SC(=S)N(CCC(=O)Nc3ccc(O)cc3)C2=O)c1	none
COc1ccc(C2c3c(ncn(CCCO)c3=N)Oc3ccc4ccccc4c32)cc1OC (stereo unspecified)	none (no result: MITF TRPM1 inh, Shn3 inh set2, LMP1 NFkB inh)
CC(Oc1ccc(Cl)cc1Cl)C(=O)Nc1ccc2oc(-c3ccncc3)nc2c1 (stereo unspecified)	TROY NFkB inh 58.9, TWEAK-Fn14 inh 54.0
Cc1cc(SCC(=O)N/N=C/c2ccc(O)c(O)c2O)c(C)cc1Br	MITF TRPM1 inh 65.5
CCOC(=O)C1CCCN(C(=O)c2cccc(OC(F)(F)F)c2)CC1 (stereo unspecified)	none (no result: MITF TRPM1 inh, LMP1 NFkB inh)
N#CCCCSc1nnc(CSc2nc3ccccc3s2)n1-c1ccccc1	none
COc1ccc(-c2nc3ccccc3c(C(=O)Nc3ccc(S(=O)(=O)Nc4cc(C)on4)cc3)c2C)cc1	LMP1 NFkB inh 50, TWEAK-Fn14 inh 51
CC(=O)c1ccc(N2CCN(S(=O)(=O)c3ccc4c(c3)CC(C)N4C(C)=O)CC2)cc1 (stereo unspecified)	none
O=C(Nc1ccc2c(c1)OCCO2)C1CCN(S(=O)(=O)c2cccs2)CC1	none
COc1ccc(/C=N/NC(=O)c2nc(-c3ccccc3)cc(-c3ccccc3)n2)cc1O	TWEAK-Fn14 inh 54
O=C(Cc1csc(Nc2nc(=S)[nH]c3ccccc23)n1)NCCCN1CCN(c2ccccc2F)CC1	MITF TRPM1 inh 66.3
O=C(Nc1ccc(F)c(F)c1)C1CCCCC1	LMP1 NFkB inh 49
O=c1cc(C(F)(F)F)nc(SCc2cccc3ccccc23)[nH]1	TROY NFkB inh 62.2
Cn1c(=O)c2cc(NC(=S)NC3CC3)ccc2n1Cc1cccc(C(F)(F)F)c1	none (no result: MITF TRPM1 inh, LMP1 NFkB inh)
O=C1c2ccccc2-c2nnc(-c3ccc(O)cc3)cc21	none
Cc1ncc([N+](=O)[O-])n1CC(=O)Nc1cc(Cl)ccc1Cl	none
COc1ccc(Cc2nnc(NC(=O)c3c(-c4ccccc4)noc3C)s2)cc1	LMP1 NFkB inh 53
COC(=O)CSc1nnc(NC(=O)c2ccc3c(c2)OCO3)s1	none
CC(C)(C)C(=O)c1c(N)[nH]c(C(=O)c2ccccc2)c1-c1ccc(Br)cc1	none (no result: MITF TRPM1 inh, Shn3 inh set2, LMP1 NFkB inh)
CCOc1ccc(NC(=O)c2cnccn2)cc1	none
O=C(Nc1nc2c(F)cc(F)cc2s1)c1ccc([N+](=O)[O-])o1	none (no result: MITF TRPM1 inh)
COc1ccc2c(c1)/C(=C/c1cc(OC)c(OC)c(OC)c1)C(=O)N2	TWEAK-Fn14 inh 56.9
Cc1cc(N2CCN(C)CC2)nc2ccc(NC(=S)NCCN3CCc4ccccc4C3)cc12	MITF TRPM1 inh 77.8
NC(=O)OCC(COC(N)=O)c1ccccc1	LMP1 NFkB inh 68!
CCOc1ccc(OCc2cccc(C(=O)N3CCCC3)c2)cc1	LMP1 NFkB inh 54
COc1ccc(/C=C2\SC(=S)N(CCC(=O)NC3C=CS(=O)(=O)C3)C2=O)cc1 (stereo unspecified)	HIF-2a block 75
O=C(Nc1ccc([N+](=O)[O-])cc1)c1cncc(Br)c1	LMP1 NFkB inh 42.9
COC(=O)c1cc(Br)c(=O)n(Cc2ccco2)c1	TWEAK-Fn14 inh 78 (no result: TROY NFkB inh)
O=C1NC(=O)c2cc(Br)cc3cccc1c23	none
O=C(NC(NCc1cccnc1)C(Cl)(Cl)Cl)c1cccc2ccccc12 (stereo unspecified)	TWEAK-Fn14 inh 65.4
COc1ccc(CCN(Cc2cccs2)S(=O)(=O)c2ccc(S(=O)(=O)N3CCCCCC3)cc2)cc1OC	none
Cc1c(C(=O)Nc2ccc(F)cc2)oc2ccc(S(=O)(=O)N3CCC4(CC3)OCCO4)cc12	TWEAK-Fn14 inh 53.5
O=c1[nH]c2cccc(Cl)c2c2ccccc12	none (no result: MITF TRPM1 inh)
CC1=C(C#N)c2nc(N)c(C#N)c(C)c2/C1=C\c1ccc(-c2ccccc2C(=O)O)o1	TWEAK-Fn14 inh 70
Nc1cc2c(cc1[N+](=O)[O-])-c1ccccc1C2=NO	TWEAK-Fn14 inh 72.5
CC(=O)c1c(C)[nH]c(C(=O)OCC(=O)Nc2ccc(Cl)c(S(=O)(=O)N(C)C)c2)c1C	TWEAK-Fn14 inh 54
COc1ccc2nc(N3CCCCC3)c(/C=C3\SC(=S)NC3=O)cc2c1	TROY NFkB inh 64
CCCCCCc1cc2cc(C(=O)OCC)c(=O)oc2cc1O	none
OC(CNCCc1ccccc1)COc1ccc(OCC(O)CNCCc2ccccc2)cc1 (stereo unspecified)	MITF TRPM1 inh 84 (no result: Shn3 inh set2)
O=[N+]([O-])c1cc(CN2CCN(c3ccccc3)CC2)c(O)c2ncccc12	MITF TRPM1 inh 75.3, Shn3 inh set2 89.8, LMP1 NFkB inh 79.8
Cc1cc(C)c2cccc(N)c2n1	none
